# From PubChem
# MPTP block – mitochondrial permeability transition pore inhibitors, primary screen, biochemical, isolated mouse mitochondria, absorbance; inhibition, % at 10 µM; Ca2+ swelling absorbance, 30 min; 1.4% of 360,000 active;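 active = inhibition of 50% or more, scaled per plate between neutral and stimulator controls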
# Gli-Sufu antag – Gli-Sufu pathway antagonists, primary screen, luciferase luminescence, Sufu-KO-LIGHT cells, uHTS; Sufu-KO-LIGHT fibroblasts, Gli luciferase reporter luminescence; inhibition, % at 5 µM; 0.74% of 340,000 active; AID 588413, 2011;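 active = inhibition above about 55%, limit read from the data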
# CSC inhib – cancer stem cell viability inhibitors, primary screen, luminescence. cancer stem cell-like cells viability. inhibition, % at 7.5 µM. 1.1% of 300,000 active. AID 2717, 2010; in the data active = inhibition above about 75%; inconclusive = no clear call, values can overlap the other calls; tested in HMLE shEcad cells
# Mdm2-MdmX inh – inhibitors of human Mdm2-MdmX association, primary screen, cell-based, luminescence, split luciferase, SaOS-2, uHTS | Protein Mdm4 (Homo sapiens) + E3 ubiquitin-protein ligase Mdm2 (Homo sapiens), … | 3% of 330,000 active | inhibition, % at 8 µM | SaOS-2 split-luciferase Mdm2/MdmX complementation | AID 485346, 2010;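 active = inhibition of at least 50% at 8 µM in the primary screen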
# NR3A LBD binder – binders of NR3A ligand-binding domain, primary screen, biophysical, differential scanning fluorimetry, uHTS | 2.5% of 340,000 active | NR3A LBD differential scanning fluorimetry, Tm shift; 0% = protein alone, 100% = glycine-bound protein | Tm shift relative to glycine control, % at 25 µM | Glutamate receptor ionotropic, NMDA 3A (GRIN3A) ligand-binding domain | AID 1259313, 2017;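 active = melting temperature shift of at least 10% of the positive control shift, at one fixed dose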
# Beta cell apopt – inhibitors of cytokine-induced beta cell apoptosis, primary screen, luminescence; INS-1E cytokine-induced death, ATP luminescence, 48 h; percent of positive-control rescue, neutral wells zero; protection from apoptosis, % (test concentration not listed); 0.8% of 300,000 active; AID 435005, 2010;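 active = Every replicate reaches about 75%, or at least half do and their mean reaches it too, limit read from the data; inconclusive = At least half of replicates reach the limit but their mean does not; inactive = Under half of replicates reach the limit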;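 note: higher means more ATP so stronger rescue from cytokine killing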
# Numbers stand for hits; n = inactive; u = inconclusive; x = not tested or not shown; + = active, no number. This is a sample that favours compounds with a hit; in the whole collection about 6.6% have one here.
SMILES,MPTP block,Gli-Sufu antag,CSC inhib,Mdm2-MdmX inh,NR3A LBD binder,Beta cell apopt
O=C(NCCc1c[nH]c2ccccc12)Nc1ccccc1,n,n,n,n,16,n
COc1cc(CN(C2CC2)S(=O)(=O)c2ccccc2Br)cc(OC)c1,n,n,x,n,14.0,x
O=C(NCCC1CCCCN1S(=O)(=O)c1ccc(F)cc1)C(=O)Nc1ccccc1F (stereo unspecified),n,n,n,n,x,x
CCOC(=O)c1ccc(NC(=O)Nc2ncc(Cl)cc2Cl)cc1,x,x,n,n,x,n
Cc1cc(C(=O)N/N=C/c2ccc(OCc3ccccc3)cc2)c(C)o1,n,n,n,n,14,n
O=C(O)C1C(c2ccccc2)C(C(=O)OCCCO)C1c1ccccc1 (stereo unspecified),n,n,n,n,n,n
Fc1ccc2cc(-c3ccsc3)ncc2c1,n,n,n,n,35,n
COc1ccc(C(=O)Nc2nc3ccccc3s2)cc1,n,n,n,n,25.6,x
CCN(CC)CCn1c2c(c(SCC(=O)Nc3cccc4ccccc34)nc1=O)CCC2,n,n,n,n,n,n
COc1ccc(N(CC(=O)NC2CCCCC2)C(=O)CCCC(=O)Nc2ccccn2)cc1,n,n,n,n,n,n
C=C(C)COc1ccc(-c2nc(N)ncc2-c2ccc(Br)cc2)c(O)c1,n,n,107,n,12,n
CCOC(=O)C(=Cc1ccc(F)cc1)C(=O)OCC,x,x,96,n,x,n
CCOC(=O)c1c(-c2ccc(OC)cc2)oc2cc(Br)c(O)cc12,n,n,n,n,13,n
CCCCn1c(N)c(N(CC(C)C)C(=O)CSc2n[nH]c(-c3ccc(C)cc3)n2)c(=O)[nH]c1=O,n,n,n,n,n,n
O=C(NCCCN1CCCC1=O)Nc1cc(Cl)ccc1Cl,n,n,n,n,n,n
Cc1nn2c(-c3ccccc3)c(-c3ccccc3)nc2[nH]c1=O,n,n,n,n,20,n
O=[N+]([O-])c1ccc(N/N=C/c2cccc(O)c2O)c(S(=O)(=O)N2CCOCC2)c1,n,n,n,n,30,n
COC(=O)C1=C(NC(=O)COc2ccc(Cl)cc2Cl)CCS1,n,n,n,n,14.8,n
O=C(CCC(=O)Nc1ccc(Cl)cc1Cl)N/N=C/c1ccc([N+](=O)[O-])o1,n,n,n,n,n,107
CCOC(=O)C1CCc2c(ccc3ccccc23)N1CCC#N (stereo unspecified),n,x,x,x,x,x
O=C(/C=C/Nc1cccc(F)c1)c1ccco1,n,n,n,n,28,n
CCOC(=O)c1nn(-c2ccc(Cl)cc2)c2nnc(Cc3ccccc3)c(=O)n12,n,n,n,n,10,n
COC(=O)C1CCN(C(=O)Nc2ccccc2)CC1,n,n,n,n,n,n
COc1ccccc1N1C(=NC(=O)CCc2ccccc2)SC2CS(=O)(=O)CC21 (stereo unspecified),n,n,n,n,n,n
COc1ccc(C(=O)N/N=C/c2ccc(SC)cc2)cc1,n,n,n,n,10,n
SMILES,MPTP block,Gli-Sufu antag,CSC inhib,Mdm2-MdmX inh,NR3A LBD binder,Beta cell apopt
Cc1ccc(C(=O)N2CCN(S(=O)(=O)c3sc(C(=O)O)c(C)c3C(=O)O)CC2)s1,n,n,x,n,n,n
COc1cc(NS(=O)(=O)c2ccc(NC(C)=O)cc2)ncn1,n,n,n,n,n,n
COc1ccc(CCNc2oc(-c3ccc(OC)c(OC)c3)nc2C#N)cc1,n,n,n,n,16,n
Cc1cc(C(=O)N/N=C/c2ccc(OC(=O)c3ccccc3Br)cc2)n[nH]1,n,n,n,n,12,n
O=C1/C(=C/c2cccnc2)SC(=S)N1Cc1ccco1,n,n,x,x,n,x
COC(=O)c1sc(NC(=O)/C=C/c2ccccc2Cl)nc1C,n,n,n,n,19,n
Cc1cc(SCC(=O)c2cccs2)n2nc(C)c(-c3ccc(Cl)cc3)c2n1,n,n,77.9,n,n,n
Cc1nccn1-c1ccc(NC(=O)[C@H]2O[C@@H](n3ccc(N)nc3=O)[C@H](O)[C@@H]2O)cc1,n,x,x,x,x,x
COc1ccc2nc(NC(=O)c3ccc4ncsc4c3)sc2c1,n,n,n,n,26.3,n
COC(=O)c1ccc(COC(=O)CCNS(=O)(=O)c2ccc(C)c(C)c2)cc1,n,n,x,n,n,x
CCOc1ccccc1C(=O)NCC(=O)NNC(=O)CN(C)S(=O)(=O)c1ccc(Cl)cc1,n,n,n,n,n,n
CCOC(=O)C(=Cc1ccc(Br)cc1)C(=O)OCC,n,n,n,x,n,86
CSC1=NC2(CC(c3ccccc3)Oc3cc(O)ccc32)CC(C)(C)N1 (stereo unspecified),n,n,n,n,11,n
Cc1ccc(O)c(-c2cc(C(=O)Nc3ccc(S(=O)(=O)Nc4nc(C)cc(C)n4)cc3)[nH]n2)c1,n,n,u,n,29.9,n
Nc1c(Cl)ncnc1N/N=C/c1ccc(O)cc1,n,n,n,n,13.7,n
Cc1ccc(NC(=O)CN(C)S(=O)(=O)c2cccc3cccnc23)cc1F,n,n,n,n,13.7,n
O=C(Cc1ccccc1)Nc1cc(Cl)ccc1Sc1ccccc1,n,n,n,n,n,n
CC(C)Oc1cccc(C(=O)Nc2nnc([C@@H]3C[C@H](O)[C@@H](CO)O3)s2)c1,n,x,x,x,x,x
CCOC(=O)c1sc(NC(=O)CSc2nc3cccnc3n2C)nc1C,n,n,x,n,n,n
O=C(Nc1nccs1)c1ccc(-c2ccc(F)c(Cl)c2)o1,n,n,n,n,14,n
Cc1[nH]c(=O)nc(NN=Cc2ccc(Cl)cc2)c1C(=O)Nc1ccc(Cl)cc1,n,n,x,x,n,x
COc1ccc(N2CCN(C(CNC(=O)C(=O)NCC3CCCO3)c3ccco3)CC2)cc1 (stereo unspecified),n,n,n,n,10,n
CCCc1nnc(NC(=O)CCC(=O)N2CCC(Cc3ccccc3)CC2)s1,n,n,n,n,n,n
CCOC(=O)/C(C(N)=NCC(C)C)=C(/O)c1ccccc1,n,n,n,n,n,x
CN(C)S(=O)(=O)Oc1cccc(C(=O)Nc2cccc(Cl)c2)c1,n,n,n,n,n,n
CC(=O)N=C1C=CC(=CN(O)C(C)(C)Cc2ccccc2)C=C1,n,n,n,n,n,n
CCc1ccc(/C=N/NC(=O)c2c[nH]c3ccccc23)s1,n,n,n,n,30,n
CCOc1cccc(-c2c(C(=O)N/N=C/c3ccc(C)s3)nnn2-c2nonc2N)c1,n,n,n,n,21.4,x
